Common to all, as to experiment: DAPPL (digital affinity profiling via proximity ligation, sequencing); 10 mM Tris-HCl pH 7.5, 50 mM NaCl, 1 mM DTT, 4% glycerol, room temperature, 30 min; GST-TFs on glutathione beads, 16-mer random dsDNA library, 0.1% formaldehyde crosslink after washing; high values mean tight binding
Holding throughout (settings): protein: recombinant; tags: N-terminal GST; dsDNA, one strand shown

One experiment deals with T1, FLI1 (Homo sapiens, UniProt Q01543 1-452).
T1 sequence: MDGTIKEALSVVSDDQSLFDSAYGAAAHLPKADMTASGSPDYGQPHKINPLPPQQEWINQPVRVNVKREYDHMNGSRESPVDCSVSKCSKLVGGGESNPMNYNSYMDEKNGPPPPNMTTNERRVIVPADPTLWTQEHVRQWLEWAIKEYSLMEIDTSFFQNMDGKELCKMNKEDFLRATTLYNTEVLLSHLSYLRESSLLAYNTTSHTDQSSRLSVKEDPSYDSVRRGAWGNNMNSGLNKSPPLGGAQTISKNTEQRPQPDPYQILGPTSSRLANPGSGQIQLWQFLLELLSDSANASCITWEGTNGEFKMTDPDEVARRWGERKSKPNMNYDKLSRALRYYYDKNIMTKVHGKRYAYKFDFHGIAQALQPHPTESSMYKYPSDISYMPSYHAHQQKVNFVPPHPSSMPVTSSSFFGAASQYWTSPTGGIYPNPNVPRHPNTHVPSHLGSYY
The essentials:
(§1)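 A tag-only sample was pooled with DNA-barcoded human transcription factors that had been expressed in yeast as GST fusions and captured on glutathione beads. The pools were incubated for 30 min at room temperature with 200 nmole of a random double-stranded 16-mer DNA library in Tris/NaCl/DTT/glycerol buffer, then washed, crosslinked with 0.1% formaldehyde, proximity-ligated (BsaI/T4 ligase, 1 h, 37 °C), PCR-amplified and sequenced on an Illumina NextSeq500. Binding signal is each hexamer's read frequency for a factor divided by its frequency for the tag-only sample.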

The target of the next experiment is T2, ELK1 (Homo sapiens, UniProt P19419 1-428).
T2 sequence: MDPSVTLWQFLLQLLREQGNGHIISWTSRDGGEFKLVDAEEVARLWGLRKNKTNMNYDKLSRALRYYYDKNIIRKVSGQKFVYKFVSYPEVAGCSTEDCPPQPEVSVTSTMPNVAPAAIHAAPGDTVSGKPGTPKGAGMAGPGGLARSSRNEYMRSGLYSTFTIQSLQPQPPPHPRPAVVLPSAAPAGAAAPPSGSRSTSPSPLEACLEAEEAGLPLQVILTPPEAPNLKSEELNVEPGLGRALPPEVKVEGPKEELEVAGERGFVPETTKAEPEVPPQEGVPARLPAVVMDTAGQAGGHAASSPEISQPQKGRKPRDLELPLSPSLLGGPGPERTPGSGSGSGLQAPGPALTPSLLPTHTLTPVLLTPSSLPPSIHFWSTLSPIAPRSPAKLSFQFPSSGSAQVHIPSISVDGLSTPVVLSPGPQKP
The essentials:
as §1

The target in a further experiment is T3, GABPA (Homo sapiens, UniProt Q06546 1-454).
T3 sequence: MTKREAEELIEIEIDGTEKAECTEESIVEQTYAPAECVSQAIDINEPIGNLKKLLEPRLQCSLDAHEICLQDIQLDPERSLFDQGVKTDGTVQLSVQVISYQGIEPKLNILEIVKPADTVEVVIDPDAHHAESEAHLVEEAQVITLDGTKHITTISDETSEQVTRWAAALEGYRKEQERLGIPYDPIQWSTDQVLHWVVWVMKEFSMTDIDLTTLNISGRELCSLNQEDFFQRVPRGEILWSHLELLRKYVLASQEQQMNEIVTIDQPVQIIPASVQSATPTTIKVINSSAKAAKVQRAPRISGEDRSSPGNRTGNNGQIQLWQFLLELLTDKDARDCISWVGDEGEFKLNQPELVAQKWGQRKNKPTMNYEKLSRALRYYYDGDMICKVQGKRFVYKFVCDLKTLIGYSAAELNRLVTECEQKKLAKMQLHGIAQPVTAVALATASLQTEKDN
The essentials: as §1

The next experiment addresses T4, ERG (Homo sapiens, UniProt P11308 1-479).
T4 sequence: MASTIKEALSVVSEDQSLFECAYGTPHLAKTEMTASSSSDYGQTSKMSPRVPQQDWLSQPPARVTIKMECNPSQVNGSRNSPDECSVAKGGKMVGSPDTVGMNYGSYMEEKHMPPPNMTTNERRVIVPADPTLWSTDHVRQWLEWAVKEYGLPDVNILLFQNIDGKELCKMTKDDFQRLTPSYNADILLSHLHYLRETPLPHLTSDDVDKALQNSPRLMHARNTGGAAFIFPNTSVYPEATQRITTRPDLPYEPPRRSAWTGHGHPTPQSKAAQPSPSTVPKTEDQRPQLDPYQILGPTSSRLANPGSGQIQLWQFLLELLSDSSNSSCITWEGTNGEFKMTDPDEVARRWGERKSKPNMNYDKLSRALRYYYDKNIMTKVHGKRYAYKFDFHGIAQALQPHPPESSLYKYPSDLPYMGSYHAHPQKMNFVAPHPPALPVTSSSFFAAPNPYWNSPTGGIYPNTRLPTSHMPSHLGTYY
Put shortly: as §1

For the next experiment, the target named is ELF1 (Homo sapiens, UniProt P32519 1-619). The essentials:
as §1

A further experiment deals with T5, EHF (Homo sapiens, UniProt Q9NZC4 1-300).
T5 sequence: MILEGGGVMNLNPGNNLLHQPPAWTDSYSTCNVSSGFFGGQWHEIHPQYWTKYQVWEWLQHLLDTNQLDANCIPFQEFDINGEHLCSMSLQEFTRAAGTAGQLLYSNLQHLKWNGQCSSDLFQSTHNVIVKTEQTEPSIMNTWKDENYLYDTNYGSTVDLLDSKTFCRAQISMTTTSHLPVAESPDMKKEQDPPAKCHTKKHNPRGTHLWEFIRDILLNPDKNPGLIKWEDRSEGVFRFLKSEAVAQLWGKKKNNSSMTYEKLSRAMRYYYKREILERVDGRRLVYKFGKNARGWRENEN
Put shortly:
as §1

The next experiment has as its target SPI1 (Homo sapiens, UniProt P17947 1-270). The essentials: as §1
The target of the next experiment is SPIB (Homo sapiens, UniProt Q01892 1-262). The essentials:
as §1

Another experiment concerns the target T6, ELK3 (Homo sapiens, UniProt P41970 1-407).
T6 sequence: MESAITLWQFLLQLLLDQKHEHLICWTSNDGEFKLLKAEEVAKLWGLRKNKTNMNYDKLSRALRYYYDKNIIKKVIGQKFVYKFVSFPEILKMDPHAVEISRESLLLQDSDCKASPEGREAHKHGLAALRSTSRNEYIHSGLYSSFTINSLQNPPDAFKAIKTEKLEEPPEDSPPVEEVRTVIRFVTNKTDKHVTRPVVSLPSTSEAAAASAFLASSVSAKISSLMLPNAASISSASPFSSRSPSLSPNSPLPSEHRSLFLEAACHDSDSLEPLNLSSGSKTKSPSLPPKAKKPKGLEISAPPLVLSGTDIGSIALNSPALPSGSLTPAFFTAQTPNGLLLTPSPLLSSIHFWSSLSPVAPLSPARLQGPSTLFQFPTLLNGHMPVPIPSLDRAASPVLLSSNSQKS
Put shortly:
as §1

Another experiment concerns the target T7, FEV (Homo sapiens, UniProt Q99581 1-238).
T7 sequence: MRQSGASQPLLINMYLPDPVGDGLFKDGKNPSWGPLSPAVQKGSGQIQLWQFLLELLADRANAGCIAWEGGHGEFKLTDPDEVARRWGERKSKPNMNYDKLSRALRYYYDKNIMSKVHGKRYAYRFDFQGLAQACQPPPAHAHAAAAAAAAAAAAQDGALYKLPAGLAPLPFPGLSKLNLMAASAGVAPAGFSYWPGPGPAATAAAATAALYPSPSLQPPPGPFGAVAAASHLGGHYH
The essentials:
as §1

A further experiment concerns the target ETV5 (Homo sapiens, UniProt P41161 1-510). The essentials: as §1
For the next experiment, the target named is T8, SPIC (Homo sapiens, UniProt Q8N5J4 1-248).
T8 sequence: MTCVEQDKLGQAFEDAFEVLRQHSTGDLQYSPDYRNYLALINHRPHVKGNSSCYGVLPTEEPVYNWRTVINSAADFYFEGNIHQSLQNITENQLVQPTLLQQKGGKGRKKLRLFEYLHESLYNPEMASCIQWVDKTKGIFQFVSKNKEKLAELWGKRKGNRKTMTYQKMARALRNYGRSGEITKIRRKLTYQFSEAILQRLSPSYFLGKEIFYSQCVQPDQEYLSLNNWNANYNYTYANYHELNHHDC
Put shortly: as §1

The target in another experiment is ELF4 (Homo sapiens, UniProt Q99607 1-663). Put shortly: as §1
Another experiment addresses T9, ELK4 (Homo sapiens, UniProt P28324-2 1-405).
T9 sequence: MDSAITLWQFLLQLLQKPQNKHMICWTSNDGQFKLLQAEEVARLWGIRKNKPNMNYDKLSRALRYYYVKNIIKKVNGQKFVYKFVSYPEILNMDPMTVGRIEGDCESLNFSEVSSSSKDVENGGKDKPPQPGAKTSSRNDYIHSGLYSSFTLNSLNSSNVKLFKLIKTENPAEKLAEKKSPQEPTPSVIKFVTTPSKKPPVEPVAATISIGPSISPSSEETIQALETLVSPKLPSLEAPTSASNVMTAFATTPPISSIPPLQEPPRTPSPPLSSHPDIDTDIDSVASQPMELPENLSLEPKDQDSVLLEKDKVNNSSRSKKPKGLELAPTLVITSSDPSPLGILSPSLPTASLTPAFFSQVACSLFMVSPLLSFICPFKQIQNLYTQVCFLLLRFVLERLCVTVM
The essentials: as §1

The target of another experiment is T10, ETV2 (Homo sapiens, UniProt O00321 1-342).
T10 sequence: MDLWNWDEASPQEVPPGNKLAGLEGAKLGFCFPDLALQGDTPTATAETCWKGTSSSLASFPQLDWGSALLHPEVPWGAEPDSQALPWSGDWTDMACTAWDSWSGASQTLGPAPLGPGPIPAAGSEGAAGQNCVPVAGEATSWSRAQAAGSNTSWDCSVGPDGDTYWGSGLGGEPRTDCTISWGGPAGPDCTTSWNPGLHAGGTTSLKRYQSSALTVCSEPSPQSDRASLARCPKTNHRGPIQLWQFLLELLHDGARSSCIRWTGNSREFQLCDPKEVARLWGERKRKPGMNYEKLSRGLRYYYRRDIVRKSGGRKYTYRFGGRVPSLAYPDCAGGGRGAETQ
The essentials: as §1

The target in a further experiment is T11, ELF3 (Homo sapiens, UniProt P78545 1-371).
T11 sequence: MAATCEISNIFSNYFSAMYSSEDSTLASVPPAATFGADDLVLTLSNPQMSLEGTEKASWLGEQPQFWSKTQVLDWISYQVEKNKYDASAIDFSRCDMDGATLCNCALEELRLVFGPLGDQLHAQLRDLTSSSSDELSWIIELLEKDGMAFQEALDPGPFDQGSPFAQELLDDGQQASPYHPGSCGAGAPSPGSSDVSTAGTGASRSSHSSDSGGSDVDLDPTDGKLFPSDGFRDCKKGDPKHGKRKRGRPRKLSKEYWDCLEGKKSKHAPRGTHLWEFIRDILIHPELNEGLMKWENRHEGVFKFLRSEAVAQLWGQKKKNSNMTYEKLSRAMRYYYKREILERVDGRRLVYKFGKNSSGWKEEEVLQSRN
The essentials: as §1

Another experiment concerns the target ETV1 (Homo sapiens, UniProt P50549 1-477). Put shortly: as §1

This note sets out measurements from publication PMC7862700, “An all-to-all approach to the identification of sequence-specific readers for epigenetic DNA modifications on cytosine”.

Chain of ETV1 (P50549 whole entry): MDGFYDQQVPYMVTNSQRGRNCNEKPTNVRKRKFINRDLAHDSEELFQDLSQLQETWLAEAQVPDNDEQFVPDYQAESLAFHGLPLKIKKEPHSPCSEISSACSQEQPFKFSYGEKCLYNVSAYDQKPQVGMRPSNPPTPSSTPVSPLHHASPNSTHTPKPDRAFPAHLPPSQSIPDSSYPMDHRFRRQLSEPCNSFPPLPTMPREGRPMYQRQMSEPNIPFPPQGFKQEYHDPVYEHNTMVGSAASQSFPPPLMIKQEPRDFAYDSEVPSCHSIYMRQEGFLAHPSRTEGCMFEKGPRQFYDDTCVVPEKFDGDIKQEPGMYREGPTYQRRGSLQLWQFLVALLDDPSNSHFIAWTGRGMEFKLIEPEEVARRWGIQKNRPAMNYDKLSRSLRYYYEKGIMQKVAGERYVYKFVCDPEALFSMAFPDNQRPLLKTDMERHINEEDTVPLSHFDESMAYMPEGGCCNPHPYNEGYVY
Chain of SPIB (Q01892 whole entry): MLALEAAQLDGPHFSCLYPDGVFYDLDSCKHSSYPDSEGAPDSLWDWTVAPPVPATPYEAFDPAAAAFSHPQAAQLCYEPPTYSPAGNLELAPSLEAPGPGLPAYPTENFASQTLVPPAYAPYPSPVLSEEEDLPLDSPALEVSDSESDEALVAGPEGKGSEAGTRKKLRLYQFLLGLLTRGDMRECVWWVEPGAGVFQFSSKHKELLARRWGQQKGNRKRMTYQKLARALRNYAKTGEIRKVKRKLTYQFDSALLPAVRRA
Chain of ELF1 (P32519 whole entry): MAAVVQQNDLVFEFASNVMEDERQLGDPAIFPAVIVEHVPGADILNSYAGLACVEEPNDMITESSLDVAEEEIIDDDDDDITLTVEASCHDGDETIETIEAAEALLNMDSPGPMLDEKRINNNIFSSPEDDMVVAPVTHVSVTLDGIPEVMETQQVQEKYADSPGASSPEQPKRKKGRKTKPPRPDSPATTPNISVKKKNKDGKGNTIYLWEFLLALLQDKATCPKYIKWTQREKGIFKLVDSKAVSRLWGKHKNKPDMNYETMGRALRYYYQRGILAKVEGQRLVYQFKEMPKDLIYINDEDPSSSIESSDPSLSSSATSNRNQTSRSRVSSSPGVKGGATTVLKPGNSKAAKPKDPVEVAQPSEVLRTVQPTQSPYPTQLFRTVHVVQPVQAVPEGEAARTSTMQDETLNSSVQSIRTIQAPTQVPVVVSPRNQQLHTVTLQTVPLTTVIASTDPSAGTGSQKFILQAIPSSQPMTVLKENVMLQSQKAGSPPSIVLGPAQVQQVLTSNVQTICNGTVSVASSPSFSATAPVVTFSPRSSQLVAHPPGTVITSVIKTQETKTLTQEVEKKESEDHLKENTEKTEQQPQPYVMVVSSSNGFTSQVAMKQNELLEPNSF
Chain of ETV5 (P41161 whole entry): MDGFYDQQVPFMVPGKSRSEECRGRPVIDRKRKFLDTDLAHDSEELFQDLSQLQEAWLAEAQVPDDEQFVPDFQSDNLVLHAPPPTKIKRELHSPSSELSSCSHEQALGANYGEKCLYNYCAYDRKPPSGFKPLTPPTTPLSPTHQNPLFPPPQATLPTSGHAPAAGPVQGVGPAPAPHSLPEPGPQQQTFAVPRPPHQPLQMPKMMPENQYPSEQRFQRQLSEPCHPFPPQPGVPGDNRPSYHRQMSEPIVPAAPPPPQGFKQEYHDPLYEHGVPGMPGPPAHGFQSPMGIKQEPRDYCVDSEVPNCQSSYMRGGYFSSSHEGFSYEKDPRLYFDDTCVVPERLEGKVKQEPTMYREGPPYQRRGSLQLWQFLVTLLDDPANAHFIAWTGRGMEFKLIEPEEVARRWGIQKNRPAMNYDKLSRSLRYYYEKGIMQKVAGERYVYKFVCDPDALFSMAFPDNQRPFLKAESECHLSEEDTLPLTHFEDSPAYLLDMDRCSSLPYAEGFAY
Chain of ELF4 (Q99607 whole entry): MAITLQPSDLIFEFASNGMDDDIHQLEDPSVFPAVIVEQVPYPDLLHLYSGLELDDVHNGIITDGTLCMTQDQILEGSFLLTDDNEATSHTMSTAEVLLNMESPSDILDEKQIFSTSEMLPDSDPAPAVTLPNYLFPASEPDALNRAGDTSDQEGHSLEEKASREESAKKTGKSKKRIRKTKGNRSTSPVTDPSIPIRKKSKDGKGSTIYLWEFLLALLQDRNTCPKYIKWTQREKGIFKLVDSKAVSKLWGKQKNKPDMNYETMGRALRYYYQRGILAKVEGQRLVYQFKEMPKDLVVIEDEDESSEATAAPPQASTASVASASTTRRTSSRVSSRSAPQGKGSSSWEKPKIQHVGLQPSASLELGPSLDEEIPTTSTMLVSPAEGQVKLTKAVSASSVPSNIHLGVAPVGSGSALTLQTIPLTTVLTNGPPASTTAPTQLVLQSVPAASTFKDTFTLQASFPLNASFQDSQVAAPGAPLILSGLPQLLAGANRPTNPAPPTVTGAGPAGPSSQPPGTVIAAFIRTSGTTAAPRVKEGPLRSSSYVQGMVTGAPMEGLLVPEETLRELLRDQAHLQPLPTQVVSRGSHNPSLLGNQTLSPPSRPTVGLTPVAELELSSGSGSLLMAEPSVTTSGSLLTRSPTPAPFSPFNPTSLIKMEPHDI

Consider GCATCC, for which the binding signal is 1.55 fold enrichment (6-mer frequency, TF over GST control) in the experiment with FLI1; 1.67 fold enrichment (6-mer frequency, TF over GST control) with ELK1; 1.36 fold enrichment (6-mer frequency, TF over GST control) in the experiment with GABPA; 1.68 fold enrichment (6-mer frequency, TF over GST control) in the experiment with ERG; 1.44 fold enrichment (6-mer frequency, TF over GST control) in the experiment with ELF1; 1.55 fold enrichment (6-mer frequency, TF over GST control) in the experiment with EHF. The binding signal in the experiment with SPI1 was 1.47 fold enrichment (6-mer frequency, TF over GST control); with SPIB, 1.6 fold enrichment (6-mer frequency, TF over GST control); with ELK3 it was 1.7 fold enrichment (6-mer frequency, TF over GST control); in the experiment with FEV, 1.73 fold enrichment (6-mer frequency, TF over GST control); with ETV5, 1.68 fold enrichment (6-mer frequency, TF over GST control); in the experiment with SPIC, 1.53 fold enrichment (6-mer frequency, TF over GST control). Moreover, the binding signal with ELF4 is 1.43 fold enrichment (6-mer frequency, TF over GST control); with ELK4, 1.28 fold enrichment (6-mer frequency, TF over GST control); with ETV2, 1.39 fold enrichment (6-mer frequency, TF over GST control); with ELF3, 1.53 fold enrichment (6-mer frequency, TF over GST control); in the experiment with ETV1 it was 1.55 fold enrichment (6-mer frequency, TF over GST control).

In the case of CCCTGC, the binding signal with FLI1 is 1.11 fold enrichment (6-mer frequency, TF over GST control); in the experiment with ELK1, 1.22 fold enrichment (6-mer frequency, TF over GST control); with GABPA, 1.12 fold enrichment (6-mer frequency, TF over GST control); in the experiment with ERG it was 1.21 fold enrichment (6-mer frequency, TF over GST control); in the experiment with ELF1 it was 1.26 fold enrichment (6-mer frequency, TF over GST control); with EHF, 1.17 fold enrichment (6-mer frequency, TF over GST control). Besides, the binding signal with SPI1 was 1.2 fold enrichment (6-mer frequency, TF over GST control); with SPIB it was 1.16 fold enrichment (6-mer frequency, TF over GST control); with ELK3 it was 1.18 fold enrichment (6-mer frequency, TF over GST control); in the experiment with FEV, 1.14 fold enrichment (6-mer frequency, TF over GST control); with ETV5, 1.18 fold enrichment (6-mer frequency, TF over GST control); in the experiment with SPIC, 1.25 fold enrichment (6-mer frequency, TF over GST control). Further, the binding signal with ELF4 was 1.38 fold enrichment (6-mer frequency, TF over GST control); with ELK4, 1.21 fold enrichment (6-mer frequency, TF over GST control); with ETV2 it was 1.05 fold enrichment (6-mer frequency, TF over GST control); with ELF3, 1.12 fold enrichment (6-mer frequency, TF over GST control); with ETV1, 1.22 fold enrichment (6-mer frequency, TF over GST control).
